# From PubChem BioAssay (NCATS)
# Values without a mark were called inactive. Results filed as inconclusive are left out. A call without a number means that no potency is given here. Calls of active or inactive are those of the source. Unless noted, calls follow the shape of the dose curve; as a rule, active = well fitted curve in the direction sought with a large enough effect; inconclusive = small, poorly fitted or top-dose-only effect, or another doubt; inactive = no such curve, though single readings can be large; an effect the other way counts as inactive or inconclusive.
# Key:
# [1] = AP1 Signaling Pathway (AID 357; active = well fitted curve in either direction with a large enough effect, not every such curve was filed as active;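 also: ME-180 reporter cells stimulated with EGF at its EC50 level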)
# Outline: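 Titration-series screen for positive or negative modulators of EC50 EGF-induced signaling in ME-180 cells carrying an AP-1-driven beta-lactamase reporter. After 5 hours at 37 degrees Celsius, CCF4 460nm/530nm emission ratio gave %Activity; AC50 values derived.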
# [2] = NFAT Signaling Pathway (AID 444; active = well fitted curve in either direction with a large enough effect, not every such curve was filed as active;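 also: carbachol stimulus at about its EC50 of 1 µM final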); settings: Jurkat NFAT-bla M1, carbachol, beta-lactamase ratio, 5 h; at 17.2 µM (top of the series)
# Outline: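 Jurkat cells carrying an NFAT-driven β-lactamase reporter and co-transfected muscarinic M1 receptor were treated with compound plus carbachol (1 uM final, an EC50 level) for 5 h at 37 °C. CCF4 loading followed for 1 h at RT; 460/530 nm ratio gave %activity.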
# [3] = Stat Signaling Pathway (AID 446; active = well fitted curve in either direction with a large enough effect, not every such curve was filed as active;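 also: ME-180 cervical cancer cells given 40 pM IL-6 alongside compound; SIE-controlled beta-lactamase reporter measured as 460/530 nm FRET emission ratio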)
# Outline: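 IL-6/STAT signaling read in ME-180 cells via an SIE beta-lactamase reporter. Stimulus was 40 pM IL-6 (its AC50) for 5 hrs, so both activation and inhibition register.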
# [4] = target: Glucocorticoid receptor (Homo sapiens) (UniProt P04150); test: GR-EFC Redistribution (AID 451; calls by dose curve; also: potency is read from the fitted curve at half-maximal effect); settings: CHO-K1 GR-EFC translocation, beta-gal luminescence, 2 h
# Outline: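 CHO-K1 cells stably expressing nuclear-localized β-gal enzyme acceptor and GR fused C-terminally to the enzyme donor fragment; ligand-driven nuclear translocation restores β-gal by complementation. Compounds titrated up to 46 uM final, 2 h at 37 °C; luminescence read.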
# [5] = target: Mitogen-activated protein kinase 10 (Mus musculus) (UniProt Q61831); test: JNK3 AlphaScreen Assay (AID 530; active = well fitted curve in either direction with a large enough effect, not every such curve was filed as active;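 also: kinase came from lysate of stimulated human HepG2 cells; signal reports phosphorylation of biotinylated GST-cJun 1-79 at Ser73 with 10 µM ATP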)
# Outline: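 Inhibitors reduce antibody binding to phosphorylated biotin-cJun, lowering AlphaScreen luminescence. Lysates from HepG2 cells pre-activated by IL-1beta plus TNF-alpha supplied JNK3; compounds were titrated.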
# [6] = target: Guanine nucleotide-binding protein G(i) subunit alpha-1 (Homo sapiens) (UniProt P63096); test: qHTS Assay for Inhibitors of RGS12 GoLoco Motif Activity (Green Fluorophore) (AID 879);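 also: negative values mean loss of peptide binding seen as reduced polarization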
# Chain of Guanine nucleotide-binding protein G(i) subunit alpha-1 (Homo sapiens) (P63096 whole entry, looked up): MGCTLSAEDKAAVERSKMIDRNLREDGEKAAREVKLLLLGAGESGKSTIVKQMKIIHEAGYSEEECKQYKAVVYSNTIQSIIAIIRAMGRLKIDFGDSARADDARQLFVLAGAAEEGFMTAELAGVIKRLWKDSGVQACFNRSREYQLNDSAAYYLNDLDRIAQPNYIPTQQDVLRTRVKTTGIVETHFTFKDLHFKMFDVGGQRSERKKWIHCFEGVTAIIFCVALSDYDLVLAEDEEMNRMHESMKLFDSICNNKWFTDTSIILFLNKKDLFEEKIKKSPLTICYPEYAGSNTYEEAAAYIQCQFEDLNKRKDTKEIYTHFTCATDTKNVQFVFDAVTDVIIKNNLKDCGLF
# Outline: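 Fluorescence polarization assay: 50 nM Gαi1 with 10 nM FITC-labeled RGS12 GoLoco peptide in 10 mM Tris pH 7.5, 150 mM NaCl, 0.1 mM GDP, 0.05% NP40, 10 min at room temperature with compound.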
# [7] = qHTS Assay for Identification of Small Molecule Agonists for Thrombopoietin (TPO) Signaling Pathway (AID 917)
# Outline: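 Luminescence from a Glycoprotein IIb promoter–driven luciferase reporter served as read-out in murine Ba/F3 cells carrying the human TPO receptor. Cells, deprived of IL-3 overnight, received compounds with 26 pM TPO and were incubated 24 hrs at 37 C.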
# [8] = target: Muscarinic acetylcholine receptor M1 (Rattus norvegicus) (UniProt P08482); test: qHTS Assay for Antagonists of Acetylcholine Muscarinic M1 Receptor: Kinetic Measurement of Intracellular Calcium Response (AID 943); also: nearly all actives have a fitted effect of over 75% in size
# Chain of Muscarinic acetylcholine receptor M1 (Rattus norvegicus) (P08482 whole entry, looked up): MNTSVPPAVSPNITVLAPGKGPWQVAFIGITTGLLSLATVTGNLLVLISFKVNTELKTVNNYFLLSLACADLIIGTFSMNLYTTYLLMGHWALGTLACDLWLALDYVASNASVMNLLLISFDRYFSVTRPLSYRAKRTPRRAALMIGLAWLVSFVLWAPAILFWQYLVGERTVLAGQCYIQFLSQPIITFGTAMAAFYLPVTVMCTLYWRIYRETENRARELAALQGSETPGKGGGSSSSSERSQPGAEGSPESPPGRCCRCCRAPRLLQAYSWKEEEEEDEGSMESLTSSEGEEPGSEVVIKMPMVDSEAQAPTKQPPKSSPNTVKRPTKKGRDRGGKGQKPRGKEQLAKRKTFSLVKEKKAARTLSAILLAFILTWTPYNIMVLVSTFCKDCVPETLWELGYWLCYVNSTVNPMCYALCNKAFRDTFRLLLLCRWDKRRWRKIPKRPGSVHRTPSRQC
# Outline: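 CHO cells expressing rat M1 receptor, Fluo-4 loaded, preincubated 10 min with compound, then stimulated with EC80 carbachol (100 nM final). Kinetic calcium fluorescence over 4 min; response taken as peak over basal signal.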
# [9] = target: Muscarinic acetylcholine receptor M1 (Rattus norvegicus) (UniProt P08482); test: qHTS Assay for Antagonists of Acetylcholine Muscarinic M1 Receptor: Measurement of IP-One Response (AID 944); also: nearly all actives have a fitted effect of over 75% in size
# Outline: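 CHO cells stably expressing rat M1, pretreated 10 min with compound, then stimulated 30 min with carbachol at EC80 (200 nM) in LiCl-containing buffer pH 7.4; IP1 accumulation read by HTRF competition (665/620 nm).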
# [10] = target: Pyruvate kinase (Leishmania mexicana) (UniProt Q27686); test: qHTS Validation Assay for Inhibitors of Leishmania Mexicana Pyruvate Kinase (AID 945)
# Outline: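 Mutant LmPYK (E451W), 0.2 nM, plus 0.5 mM PEP and 0.1 mM ADP in 50 mM imidazole pH 7.2 containing 0.01% Tween 20 and 0.05% BSA. Incubated 1 h at room temperature; luminescence via PKLight, normalized to DMSO.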
# [11] = target: Pyruvate kinase PKM (Homo sapiens) (UniProt P14618); test: qHTS Assay for Activators of Human Muscle Pyruvate Kinase (AID 954; active = well fitted curve in the direction sought with a large enough effect, not every such curve was filed as active)
# Chain of Pyruvate kinase PKM (Homo sapiens) (P14618 whole entry, looked up): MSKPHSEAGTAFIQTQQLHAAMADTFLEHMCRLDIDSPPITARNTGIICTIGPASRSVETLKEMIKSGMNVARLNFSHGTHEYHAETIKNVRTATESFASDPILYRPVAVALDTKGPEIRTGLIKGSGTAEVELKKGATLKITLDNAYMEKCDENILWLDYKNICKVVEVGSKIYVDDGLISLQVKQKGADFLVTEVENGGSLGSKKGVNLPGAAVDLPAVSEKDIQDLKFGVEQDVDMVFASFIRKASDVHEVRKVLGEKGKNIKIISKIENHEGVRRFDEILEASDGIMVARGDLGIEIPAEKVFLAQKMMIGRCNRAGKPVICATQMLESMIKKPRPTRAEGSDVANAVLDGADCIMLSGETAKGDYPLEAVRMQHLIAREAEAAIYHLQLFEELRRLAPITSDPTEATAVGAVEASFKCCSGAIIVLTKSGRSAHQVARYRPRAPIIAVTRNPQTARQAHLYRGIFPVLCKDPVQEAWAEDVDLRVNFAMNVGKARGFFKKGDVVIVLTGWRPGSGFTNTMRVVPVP
# Outline: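 Enzyme was run at intermediate activity so both inhibitors and activators could be detected. ATP formed from ADP and PEP by 0.1 nM human PKM2 during a 1 h room-temperature incubation was quantified by coupled luciferase luminescence.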
# [12] = target: Alpha-galactosidase (Coffea arabica) (UniProt Q42656); test: Counterscreen for Glucocerebrosidase Inhibitors: qHTS Assay for Coffee Bean alpha-Galactosidase at pH 4.5 (AID 957)
# Chain of Alpha-galactosidase (Coffea arabica) (Q42656 whole entry, looked up): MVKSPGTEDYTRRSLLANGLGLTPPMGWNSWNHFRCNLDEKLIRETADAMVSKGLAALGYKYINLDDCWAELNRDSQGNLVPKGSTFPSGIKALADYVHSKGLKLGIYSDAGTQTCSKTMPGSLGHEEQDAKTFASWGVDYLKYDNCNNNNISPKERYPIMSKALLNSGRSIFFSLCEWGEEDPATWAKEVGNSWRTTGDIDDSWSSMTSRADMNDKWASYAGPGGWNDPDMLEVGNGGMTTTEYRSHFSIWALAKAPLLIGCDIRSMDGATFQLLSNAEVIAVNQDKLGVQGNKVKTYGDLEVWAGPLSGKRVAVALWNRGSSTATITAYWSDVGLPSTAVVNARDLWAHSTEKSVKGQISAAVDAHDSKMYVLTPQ
# Outline: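 Coffee bean enzyme (2 nM) with 80 uM 4-methylumbelliferyl alpha-D-galactopyranoside in 50 mM citric acid, 0.005% Tween-20, pH 4.5, 20 min at room temperature; compounds 0.7 nM–77 uM. Stopped at pH 10, fluorescence 365/440 nm; AC50 from Hill fits.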
# [13] = target: Alpha-galactosidase A (Homo sapiens) (UniProt P06280); test: Counterscreen for Glucocerebrosidase Inhibitors: qHTS Assay for Human alpha-Galactosidase at pH 4.5 (AID 992)
# Outline: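 Read-out is 4-methylumbelliferone fluorescence (365 nm excitation, 440 nm emission) after a pH 10 NaOH/glycine stop. Reactions held 2 nM enzyme and 80 uM substrate at pH 4.5 for 20 min at room temperature.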
# [14] = target: alpha-glucosidase (Oryza sativa, rice) (UniProt Q653V4); test: Counterscreen for Glucocerebrosidase Inhibitors: qHTS Assay for Rice alpha-Glucosidase at pH 5.0 (AID 997)
# Outline: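 Rice alpha-glucosidase (4 nM final) with 400 uM 4-methylumbelliferyl-alpha-D-glucopyranoside in citrate buffer pH 5.0, 20 min at room temperature, stopped at pH 10; fluorescence 365/440 nm, compounds 0.7 nM–77 uM, AC50 from Hill fits.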
# [15] = target: Alpha-galactosidase (Coffea arabica) (UniProt Q42656); test: Counterscreen for Glucocerebrosidase Inhibitors: qHTS Assay for Coffee Bean alpha-Galactosidase at pH 5.9 (AID 998)
# Outline: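 Green coffee bean enzyme (2 nM final) was incubated with compounds (0.7 nM–77 uM) and 4-methylumbelliferyl alpha-D-galactopyranoside (80 uM) in citrate buffer pH 5.9, 20 min at room temperature. High-pH stop; fluorescence 365/440 nm; AC50 from Hill fits.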
# [16] = target: DNA repair nuclease/redox regulator APEX1 (Homo sapiens) (UniProt P27695); test: qHTS Validation Assay for Inhibitors of the Human Apurinic/apyrimidinic Endonuclease 1 (APE1) (AID 1705;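 also: TAMRA fluorescence gain over two minutes as APE1 cuts a quenched THF abasic duplex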)
# Chain of DNA repair nuclease/redox regulator APEX1 (Homo sapiens) (P27695 whole entry, looked up): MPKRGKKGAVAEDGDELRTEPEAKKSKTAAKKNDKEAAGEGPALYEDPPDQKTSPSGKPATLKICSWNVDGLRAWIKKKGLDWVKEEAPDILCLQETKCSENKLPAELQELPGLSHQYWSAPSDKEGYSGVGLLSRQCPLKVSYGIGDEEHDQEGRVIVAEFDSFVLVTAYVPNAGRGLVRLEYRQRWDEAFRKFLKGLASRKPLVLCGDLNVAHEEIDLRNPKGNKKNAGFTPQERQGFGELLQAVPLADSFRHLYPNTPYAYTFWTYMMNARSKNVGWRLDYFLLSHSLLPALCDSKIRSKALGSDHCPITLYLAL
# Outline: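 qHTS, 1536-well. APE1 + cpd 15 min RT → 50 nM TAMRA/BHQ-2 THF-abasic dsDNA substrate → kinetic fluorescence, 3 reads/60 s; delta(read3−read1) = reaction progress. No-enzyme buffer = negative control.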
# [17] = target: Endonuclease 4 (Escherichia coli (strain K12)) (UniProt P0A6C1); test: Counterscreen for APE1 Inhibitors: qHTS Validation Assay for Inhibitors of Endonuclease IV (AID 1708)
# Outline: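 Concentration-response counterscreen run identically to the APE1 assay: 15 min room-temperature preincubation of 2 nM enzyme with compound, reaction started with 50 nM quenched abasic DNA, progress taken from kinetic fluorescence.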
# [18] = qHTS for differential inhibitors of proliferation of Plasmodium falciparum line 7G8 (AID 1815);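 also: parasite growth measured after three days of incubation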
# [19] = qHTS for differential inhibitors of proliferation of Plasmodium falciparum line GB4 (AID 1816); settings: Potency: Plasmodium falciparum GB4 proliferation inhibition;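 also: parasite growth measured after 72 h incubation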
# [20] = qHTS for differential inhibitors of proliferation of Plasmodium falciparum line 3D7 (AID 1876);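 also: parasite growth measured after three days of culture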
# [21] = qHTS for differential inhibitors of proliferation of Plasmodium falciparum line D10 (AID 1877);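 also: parasites grown with compound for 72 h before DNA staining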
# [22] = qHTS for differential inhibitors of proliferation of Plasmodium falciparum line W2 (AID 1883); settings: Potency: Plasmodium falciparum W2 proliferation inhibition;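 also: parasites grown with compound for 72 h before lysis and staining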
# [23] = qHTS for differential inhibitors of proliferation of Plasmodium falciparum line HB3 (AID 1886); settings: Potency: Plasmodium falciparum HB3 proliferation inhibition;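 also: parasites grown with compound for 72 h before SYBR Green readout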
# [24] = qHTS Assay for Modulators of Human Peripheral Myelin Protein 22 (PMP22) Expression/Activity (AID 1967; active = well fitted curve in the direction sought with a large enough effect in the signal ratio; the % refers to the signal ratio)
# Outline: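 Luminescence ratio of Pmp22 promoter-driven green luciferase to EF-alpha-driven red luciferase, in engineered mouse MSC80 Schwann cells, served as read-out. Compounds were incubated 24h; untreated cells defined 0% Activity; curves were classified by r2, magnitude and activity.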
# [25] = target: ATP-dependent DNA helicase Q1 (Homo sapiens) (UniProt P46063); test: qHTS Validation Assay for Inhibitors of RecQ-Like Dna Helicase 1 (RECQ1) (AID 2353)
# Chain of ATP-dependent DNA helicase Q1 (Homo sapiens) (P46063 whole entry, looked up): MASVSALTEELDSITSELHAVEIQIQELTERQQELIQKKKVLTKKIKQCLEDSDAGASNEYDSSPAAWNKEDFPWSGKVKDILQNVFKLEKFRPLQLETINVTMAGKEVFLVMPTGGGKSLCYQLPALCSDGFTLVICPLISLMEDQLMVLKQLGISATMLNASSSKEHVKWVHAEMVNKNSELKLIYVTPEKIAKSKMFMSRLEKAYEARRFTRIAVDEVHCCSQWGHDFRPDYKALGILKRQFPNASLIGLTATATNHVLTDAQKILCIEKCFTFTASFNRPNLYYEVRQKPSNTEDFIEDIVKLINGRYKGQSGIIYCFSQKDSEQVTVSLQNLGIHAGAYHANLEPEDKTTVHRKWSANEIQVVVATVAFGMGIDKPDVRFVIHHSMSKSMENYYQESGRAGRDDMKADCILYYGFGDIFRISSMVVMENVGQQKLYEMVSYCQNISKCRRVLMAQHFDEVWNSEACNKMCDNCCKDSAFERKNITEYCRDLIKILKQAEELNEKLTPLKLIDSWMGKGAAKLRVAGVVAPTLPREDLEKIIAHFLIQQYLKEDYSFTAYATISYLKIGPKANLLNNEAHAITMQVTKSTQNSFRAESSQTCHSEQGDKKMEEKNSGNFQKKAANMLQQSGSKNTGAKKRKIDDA
# Outline: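 50 nM RECQ1T1 preincubated 15 min with compound in Tris pH 8.0 buffer with MgCl2, DTT, Tween-20 and 2.5 ug/ml poly(dI-dC); started with 200 nM TAMRA/BHQ-2 forked duplex and 2 mM ATP. Unwinding read as fluorescence (525/598 nm), two reads 2 h apart.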
# [26] = target: RecQ-like DNA helicase BLM (Homo sapiens) (UniProt P54132); test: qHTS Validation Assay for Inhibitors of Bloom's syndrome helicase (BLM) (AID 2364)
# Outline: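 BLM 50 nM in 25 mM Tris-HCl pH 8.0, 5 mM NaCl, 2 mM MgCl2, 1 mM DTT, 0.01% Tween-20, 2.5 ug/ml poly(dI-dC); 15 min cpd preinc, RT. Start: 200 nM forked DNA + 2 mM ATP (final). TAMRA read, 2 reads 2 h apart.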
# [27] = Validation screen for inhibitors of Lassa infection (AID 463096; calls by dose curve)
# [28] = Validation screen for small molecules that induce DNA re-replication in MCF 10A normal breast cells (AID 463097); also: nearly all actives have a fitted effect of over 60% in size
# Outline: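 Image-based qHTS: normal breast cells are incubated with compound for 48 hr, stained with Hoechst, and scanned for total nuclear fluorescence. Compounds raising the fraction of nuclei with elevated DNA content count as re-replication inducers.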
# [29] = Quantitative high throughput screen for delayed death inhibitors of the malarial parasite plastid, 96 hour incubation (AID 488745); also: nearly all actives have a fitted effect of over 70% in size
# Outline: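 Luciferase-expressing P. falciparum in erythrocytes (2% hematocrit, 0.1% parasitemia) incubated with compound for 96 h at 37 C, 5% CO2, in RPMI 1640 with 0.5% Albumax. Growth inhibition read as decreased luminescence.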
# [30] = target: M-phase phosphoprotein 8 (Homo sapiens) (UniProt Q99549); test: qHTS Validation Assay for Inhibitors for MPP8 Chromodomain Interactions with Methylated Histone Tails (AID 488949);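 also: 50 nM MPP8 with 50 nM peptide preformed then compounds added for 30 min; AlphaScreen signal from MPP8 chromodomain bound to biotinylated H3K9me3 peptide; top concentration of the series differs between compounds; nearly all actives have a fitted effect of over 55% in size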
# Chain of M-phase phosphoprotein 8 (Homo sapiens) (Q99549 whole entry, looked up): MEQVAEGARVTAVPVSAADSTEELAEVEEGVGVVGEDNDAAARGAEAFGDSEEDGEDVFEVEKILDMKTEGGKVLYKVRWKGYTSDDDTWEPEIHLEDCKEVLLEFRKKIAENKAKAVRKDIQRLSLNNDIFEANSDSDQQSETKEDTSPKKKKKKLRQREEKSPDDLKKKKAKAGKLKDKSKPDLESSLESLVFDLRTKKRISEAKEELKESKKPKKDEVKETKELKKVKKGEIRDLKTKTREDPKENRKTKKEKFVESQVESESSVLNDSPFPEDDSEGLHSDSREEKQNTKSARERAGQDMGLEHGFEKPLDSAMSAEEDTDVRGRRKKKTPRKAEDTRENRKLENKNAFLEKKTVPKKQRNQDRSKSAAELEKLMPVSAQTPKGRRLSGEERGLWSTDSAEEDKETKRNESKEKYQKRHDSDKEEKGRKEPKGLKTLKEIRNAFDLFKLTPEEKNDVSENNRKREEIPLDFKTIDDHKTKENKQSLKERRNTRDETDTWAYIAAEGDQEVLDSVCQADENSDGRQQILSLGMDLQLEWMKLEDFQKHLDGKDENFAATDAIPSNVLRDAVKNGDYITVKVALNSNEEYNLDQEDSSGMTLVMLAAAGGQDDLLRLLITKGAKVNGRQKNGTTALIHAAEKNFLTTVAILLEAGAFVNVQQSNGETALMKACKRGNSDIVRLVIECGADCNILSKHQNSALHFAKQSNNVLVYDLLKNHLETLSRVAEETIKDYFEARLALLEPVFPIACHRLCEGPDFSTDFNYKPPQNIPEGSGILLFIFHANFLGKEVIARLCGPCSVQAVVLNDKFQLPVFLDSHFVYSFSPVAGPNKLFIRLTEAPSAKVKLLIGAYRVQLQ
# Outline: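 50 nM MPP8 + 50 nM b-H3K9me3 peptide, PBS pH 7.4/0.01% Tween-20, 30 min RT; + cpd 30 min RT; + AlphaScreen donor/Ni-chelate acceptor beads 10 ug/mL final, 30 min dark; luminescence read.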
# [31] = target: Thyrotropin receptor (Homo sapiens) (UniProt P16473); test: qHTS Assay for Antagonists of the Thyroid Stimulating Hormone Receptor (AID 488980)
# Chain of Thyrotropin receptor (Homo sapiens) (P16473 whole entry, looked up): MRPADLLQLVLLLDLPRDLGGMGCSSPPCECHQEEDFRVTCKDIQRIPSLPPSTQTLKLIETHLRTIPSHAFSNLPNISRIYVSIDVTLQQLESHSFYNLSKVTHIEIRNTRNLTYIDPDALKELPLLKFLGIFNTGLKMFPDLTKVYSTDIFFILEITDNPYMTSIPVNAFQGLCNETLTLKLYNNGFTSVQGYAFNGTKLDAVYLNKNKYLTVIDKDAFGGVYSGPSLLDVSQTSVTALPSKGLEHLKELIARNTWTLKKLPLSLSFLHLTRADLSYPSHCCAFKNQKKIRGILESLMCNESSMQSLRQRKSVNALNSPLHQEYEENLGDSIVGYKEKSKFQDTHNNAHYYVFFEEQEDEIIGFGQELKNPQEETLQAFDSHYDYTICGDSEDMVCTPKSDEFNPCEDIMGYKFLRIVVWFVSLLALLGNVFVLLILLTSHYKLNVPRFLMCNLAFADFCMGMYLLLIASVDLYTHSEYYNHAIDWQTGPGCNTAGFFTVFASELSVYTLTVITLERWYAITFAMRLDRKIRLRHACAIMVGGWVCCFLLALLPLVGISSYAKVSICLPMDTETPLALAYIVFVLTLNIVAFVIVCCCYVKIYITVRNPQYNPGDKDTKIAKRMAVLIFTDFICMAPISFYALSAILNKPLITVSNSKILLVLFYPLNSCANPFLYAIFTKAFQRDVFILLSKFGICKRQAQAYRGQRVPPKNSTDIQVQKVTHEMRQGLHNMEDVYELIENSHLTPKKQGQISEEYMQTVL
# Outline: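 Readout is cAMP by HTRF competition between cellular cAMP and cAMP-d2 for a cryptate-labelled antibody. Antagonism was assessed in TSHR-transfected HEK293 cells stimulated with 4 nM TSH (EC80, final) in the presence of RO 20-1724.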
# [32] = target: Thyrotropin-releasing hormone receptor (Homo sapiens) (UniProt P34981); test: qHTS for Small Molecule Agonists and Allosteric Enhancers of Human TRH Receptor: Validation Screen for Agonists (AID 493127;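 active = calcium activation more than 3 SD above the typical response in the agonist read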); settings: TRH receptor agonist cell assay; at 2 µM; stronger effect = higher value
# Outline: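 TRHR cells loaded with fluo-8 calcium dye; FDSS kinetic fluorescence (Ex 480/Em 530) read at 1 s/cycle after 23 nL compound addition. Agonist-mode calcium response recorded before the 10 nM TRH (EC20) addition.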
# [33] = target: Galactokinase (Homo sapiens) (UniProt P51570); test: qHTS Validation Assay for Inhibitors of Human Galactokinase (GALK) (AID 493189)
# Chain of Galactokinase (Homo sapiens) (P51570 whole entry, looked up): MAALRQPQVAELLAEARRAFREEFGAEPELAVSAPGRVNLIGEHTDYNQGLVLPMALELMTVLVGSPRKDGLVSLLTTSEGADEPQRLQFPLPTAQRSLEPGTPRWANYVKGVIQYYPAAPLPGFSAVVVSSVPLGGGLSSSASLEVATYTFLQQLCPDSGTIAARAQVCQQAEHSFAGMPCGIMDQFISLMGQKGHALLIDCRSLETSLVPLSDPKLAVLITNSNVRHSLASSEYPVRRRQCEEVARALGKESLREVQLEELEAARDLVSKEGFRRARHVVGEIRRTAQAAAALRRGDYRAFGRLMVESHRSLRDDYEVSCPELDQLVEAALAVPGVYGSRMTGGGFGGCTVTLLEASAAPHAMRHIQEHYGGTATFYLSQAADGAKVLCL
# Outline: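 5 nM GALK / 100 uM galactose / 35 uM ATP, 20 mM HEPES pH8.0, 5 mM MgCl2, 60 mM NaCl, 1 mM DTT, 0.01% BSA (final). RT 1 h; Kinase-Glo Plus luminescence.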
# [34] = Validation screen for small molecules that induce DNA re-replication in SW480 colon adenocarcinoma cells (AID 504364)
# Outline: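 SW480 cells (250/well) exposed 48 h at 37 C, 5% CO2, then Hoechst-stained 40 min. Nuclear DNA content imaged by fluorescence scanning (405 nm excitation, 500-530 nm emission); re-replication scored as increased nuclei with elevated intensity.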
# [35] = target: Voltage-gated inwardly rectifying potassium channel KCNH2 (Homo sapiens) (UniProt Q12809); test: qHTS Assay for Small Molecule Inhibitors of the Human hERG Channel Activity (AID 588834);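 also: top concentration of the series differs between compounds; lower thallium flux fluorescence means stronger hERG block; nearly all actives have a fitted effect of over 50% in size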
# Outline: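 hERG-BacMam U2OS, 2000 cells/well; 0.7X FluxOR loading 1 hr RT dark; cpd ~10 min 37 °C; stim buffer; FDSS fluorescence 2 min @ 1 s; AC50 Hill fit.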
compound,measurement,setting,value
C[C@H]1OC[C@@H](C[N+](C)(C)C)O1,outcome,[1],inactive
same,"activity change, negative = inhibition",[2],147% [activator] (active)
same,outcome,[3],inactive
same,Potency,[4],> 46 µM
same,outcome,[5],inactive
same,outcome,[6],inactive
same,outcome,[7],inactive
same,Potency,[8],inactive
same,Potency,[9],inactive
same,Potency,[10],inactive
same,outcome,[11],inactive
same,outcome,[12],inactive
same,outcome,[13],inactive
same,outcome,[14],inactive
same,outcome,[15],inactive
same,Potency,[16],inactive
same,Potency,[17],inactive
same,Potency,[18],inactive
same,Potency,[19],inactive
same,Potency,[20],inactive
same,Potency,[21],inactive
same,Potency,[22],inactive
same,Potency,[23],inactive
same,outcome,[24],inactive
same,outcome,[25],inactive
same,outcome,[26],inactive
same,Potency,[27],inactive
same,Potency,[28],inactive
same,Potency,[29],inactive
same,Potency,[30],inactive
same,outcome,[31],inactive
same,activation,[32],24.3%
same,outcome,[33],inactive
same,outcome,[34],inactive
same,Potency,[35],inactive
